This is part of a sample that, as a whole, favours compounds with a hit. Of some 79,000 tested, about 15% had one in any assay. Unmarked numbers belong to inactive results. Active and inactive are the calls of the source. Rule as the data show it: active = growth inhibition above about 70%; inactive = the rest.
Columns and labels:
[1] = NCI Yeast Anticancer Drug Screen. Data for the rad50 strain (AID 155);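 also: 0% = growth of vehicle-only cultures of the same strain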; settings: S. cerevisiae rad50 strain growth inhibition; at 50.0 µM; stronger effect = higher value
How it was run: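 Genetically altered yeast (DNA repair pathway); compound treatment; growth inhibition vs vehicle ctrl.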

[2] = NCI Yeast Anticancer Drug Screen. Data for the mec2-1 strain (AID 157); settings: S. cerevisiae mec2-1 strain, at 50.0 µM, stronger effect = higher value
How it was run: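 mec2-1 yeast strain, carrying an alteration in DNA damage repair or cell cycle control, was exposed to compounds; growth inhibition was measured relative to vehicle-treated controls.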

[3] = NCI Yeast Anticancer Drug Screen. Data for the sgs1 mgt1 strain (AID 161);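 also: 0% = growth of cultures given vehicle only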; settings: S. cerevisiae sgs1 mgt1 strain, at 50.0 µM, stronger effect = higher value
How it was run: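 Yeast cells carrying a defined DNA-repair defect were exposed to test compounds. Growth inhibition was measured relative to vehicle-treated controls.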

[4] = NCI Yeast Anticancer Drug Screen. Data for the cln2 rad14 strain (AID 165);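 also: 0% = growth equal to vehicle treated cultures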; settings: S. cerevisiae cln2 rad14 strain, at 50.0 µM, stronger effect = higher value
How it was run: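 Yeast carrying cln2 and rad14 alterations (cell cycle control and DNA damage repair) were exposed to compounds. Growth inhibition was measured against vehicle-treated controls.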

[5] = NCI Yeast Anticancer Drug Screen. Data for the bub3 strain (AID 167); settings: S. cerevisiae bub3 mutant strain, at 50.0 µM, stronger effect = higher value
How it was run: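 Yeast carrying a defined mutation is treated with each compound, and growth is compared with that of vehicle-exposed cells to give inhibition.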

[6] = NCI Yeast Anticancer Drug Screen. Data for the mlh1 rad18 strain (AID 175); settings: S. cerevisiae mlh1 rad18 strain growth inhibition; at 50.0 µM; stronger effect = higher value
How it was run: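 Growth inhibition of the yeast strain was measured after compound exposure and expressed relative to vehicle-treated controls. The strain carries defined defects in DNA damage repair.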

| SMILES | growth inhibition [1] | growth inhibition [2] | growth inhibition [3] | growth inhibition [4] | growth inhibition [5] | growth inhibition [6] |
| --- | --- | --- | --- | --- | --- | --- |
| CCOCCOCCOC(C)Oc1ccc(Cl)cc1 (stereo unspecified) | 4.05% | 8.4% | -9.05% | 10.7% | 6.15% | 9.55% |
| CCCCCCC1(C)OCC(c2ccccc2)O1 (stereo unspecified) | -0.1% | -33.5% | 5.95% | -11.7% | 2.2% | 9.65% |
| Cc1ccc(C)c(NC(=O)c2ccc([N+](=O)[O-])cc2)c1 | -4.55% | 17.4% | 10% | -11.8% | 16.4% | 23.6% |
| CC(Oc1cc(Cl)c(Cl)cc1Cl)C(=O)NC(Cc1ccccc1)C(=O)O (stereo unspecified) | 8.5% | 9.45% | 13.5% | 25.6% | -0.45% | 5.8% |
| O=C1COC(C(O)(c2ccccc2)c2ccccc2)C(=O)N1 (stereo unspecified) | -5.35% | -18.9% | -1.3% | -65% | -21.4% | 6.25% |
| C=[N+](CNC(=O)CNC(=O)C(Cc1ccc([N+](=O)[O-])cc1)NC(=O)OC(C)(C)C)C(=O)CNC(=O)C(Cc1ccc([N+](=O)[O-])cc1)NC(=O)OC(C)(C)C (stereo unspecified) | -23.1% | -28% | -29.4% | 3.3% | -12.2% | -18.8% |
| Cc1ccc(Nc2c3ccccc3nc3ccccc23)cc1C | 98.8% (active) | 95.8% (active) | 97.7% (active) | 90.6% (active) | 90.2% (active) | 98.5% (active) |
| CCOC(=O)/C=C1\CONC(c2ccc(OC)cc2)=N1 | -9.1% | -5.3% | -12.4% | -19.2% | 3.4% | 2% |
| COc1ccc(S(=O)(=O)N/N=C/c2cc(I)cc([N+](=O)[O-])c2O)cc1 | 15.1% | 0.6% | 9.85% | 8% | -3.85% | 2.5% |
| O=C(Nc1ccc(Br)cc1)C(=O)C(C(=O)c1ccccc1F)C1OC(=O)c2ccccc21 (stereo unspecified) | -17.6% | -1.65% | -13.8% | -50.9% | -5.4% | 7% |
| CC1C(=O)OCC2=CCN3CCC(OC(=O)C(C)C1(C)O)C23 (stereo unspecified) | 2.25% | -15.8% | -3.45% | 8.05% | 0.9% | -32.5% |
| O=[N+]([O-])c1ccccc1Oc1ccccc1 | 33.6% | -8.65% | 5.65% | 14.2% | -14.7% | 8% |
| O=C(/C=C/c1ccc2c(c1)OCO2)NCc1ccco1 | 53.5% | 8.7% | -19.6% | -5.8% | -14.4% | -34.9% |
| CCC(=O)C1C(=O)CC(=O)C(C)C1c1ccccc1OC (stereo unspecified) | -14.8% | -6.6% | 4.5% | 38.5% | 27.8% | 10.4% |
| c1ccc(-c2c3ccccc3c(-c3ccccc3)c3ccccc23)cc1 | 6.2% | 5.95% | 6.7% | -3.75% | 2.4% | 19.7% |
| CCOC(=O)[C@H]1Nc2ccc(Cl)cc2[C@H]2c3ccccc3O[C@H]21 | 4.85% | -22.3% | -23.1% | 8.35% | -19.7% | -19.4% |
| O=C(O)CCC(=O)Nc1ccc(Cl)cc1 | 8% | 5.7% | -0.05% | -16.1% | 5.15% | 5.55% |
| C/C=C(\C)C(=O)OC1CC(C)(O)C(=O)C(OC(=O)/C(C)=C/C)C2(C)CCC(O)(C(C)C)C12 (stereo unspecified) | -27.2% | -30.1% | -34.7% | -16.8% | -15% | -24.8% |
| O=C(O)c1cccc2ccc3cccc(C(=O)O)c3c12 | -5.35% | -6.05% | -0.45% | -74.8% | 2% | -17.2% |
| CNCCN(C)Cc1ccccc1 | -17.4% | -24.6% | -3.8% | 11% | 10.7% | -8.3% |
| O=C1c2cccc(S)c2C(=O)c2cccc(S)c21 | -21.5% | -11.3% | -9.75% | 4.7% | 5.35% | -15.5% |

| SMILES | growth inhibition [1] | growth inhibition [2] | growth inhibition [3] | growth inhibition [4] | growth inhibition [5] | growth inhibition [6] |
| --- | --- | --- | --- | --- | --- | --- |
| CN(C)C(=O)/C=C/C(=O)O (tested in a mixture with another compound) | -1.25% | -10.3% | 6.9% | 7.65% | 16.8% | -20.8% |
| CCCOC(=O)C(CC)CC(C)C (stereo unspecified) | -4.95% | 2.85% | -4% | -22.7% | 9.35% | 14.8% |
| Cc1cccc(F)c1C | 24.9% | -14.5% | 4.9% | 6.1% | 3.2% | 7.25% |
| O=C(c1ccccc1)c1ccc2ccccc2c1C(=O)O | -8.25% | 9.6% | 4.85% | -69.3% | -5.65% | -17% |
| O=C1c2ccccc2C(=O)c2c1ccc1c2N=C(c2ccc(F)cc2)CC(c2ccc(Cl)c(Cl)c2)N1 (stereo unspecified) | 58% | 20.1% | 5% | -14.7% | 7.65% | 43.6% |
| COCC12CC(CC1=O)C1C2ON2c3ccccc3C(=O)C12c1ccccc1 (stereo unspecified) | 50.9% | -8.25% | 36.8% | 37.8% | 26.9% | 18.6% |
| O=C1CCCc2ccccc21 | -2.35% | -11.3% | -29.9% | -30.3% | -14% | 1% |
| COc1ccc(/C(C#N)=C/c2ccc(N(C)CCC#N)cc2)cc1 | 28.2% | -24.1% | 24.2% | -8.75% | 15.2% | 24.5% |
| COc1cccc(N)c1 | 4.6% | -11.8% | -6.65% | -2.75% | -4.95% | -10.2% |
| COc1cc(NC(=O)CCN2CCOCC2)c2ncccc2c1 | 41.6% | 3.6% | 12.8% | -29.4% | 18.9% | 43% |
| COC(=O)C1(C(=O)OC)OC(c2ccc(OC)cc2)[C@H]2C(=O)N(C)C(=O)[C@H]21 (stereo partly specified) | 2.75% | -6% | 3.1% | -8.7% | 10.2% | 15.3% |
| CC1=NN2C(=O)C(C)SC2=NC(C)(C)C1 (stereo unspecified) | -5.6% | -17.9% | -3.15% | 29.2% | -8.2% | -16.3% |
| CC(=O)N(C)C | -9.9% | -2.05% | 12.9% | 6% | -2.3% | -6.5% |
| OCCCCC1COC(c2ccccc2)O1 (stereo unspecified) | 2.55% | -14.6% | -10.9% | -35% | -16.6% | 1.1% |
| CCN1C(=O)c2cc(=O)[nH]c(O)c2C1C (stereo unspecified) | 7.8% | -2.7% | -1.7% | -20.4% | -2.65% | 10.9% |
| COc1ccccc1OCC(=O)O | 23.6% | 0.2% | -17.8% | -24.9% | -11.9% | 23.2% |
| CCCCCCCC/C=C\CCCCCCCC(=O)OCCN(CCOC(=O)CCCCCCC/C=C/CCCCCCCC)C(=O)COC(=O)CCCCCCC/C=C\CCCCCCCC | -9.3% | -11.8% | -24.4% | -7.6% | -7.35% | 10.7% |
| O=c1[nH]c2cc([N+](=O)[O-])ccc2c2ccc(Cl)cc12 | 57.4% | 0% | 4.85% | 2.75% | 6.5% | 27.6% |
| CN1CCN(S(=O)(=O)C(c2ccccc2)C2(O)CCCCC2)CC1 (stereo unspecified) | -1.3% | 10.2% | 9.05% | -6.25% | -8.15% | 12.2% |
| O=C(OCc1ccccc1C1CSCSC1)c1cc(C(=O)OCc2ccccc2C2CSCSC2)c(C(=O)OCc2ccccc2C2CSCSC2)cc1C(=O)OCc1ccccc1C1CSCSC1 | 5.3% | -17.7% | -10.6% | 1.65% | 6.1% | -8.8% |

Reference: PubChem BioAssay (NCI)
